Rows were chosen to be rich in hits. Some 1.4% of all compounds tested hit in one or more screens of this group.
FXIa mix inh: factor XIa (human) inhibition, mixture screen. P03951. purified FXIa, fluorogenic substrate, pooled mixtures. inhibition, % at 5 µM. hit rate 0.19% among 62,000;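 also: each value is inhibition by a whole ten-compound pool holding the compound; 0% = enzyme with no mixture and 100% = wells lacking enzyme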
Target sequence (P03951 19-387 limits assumed): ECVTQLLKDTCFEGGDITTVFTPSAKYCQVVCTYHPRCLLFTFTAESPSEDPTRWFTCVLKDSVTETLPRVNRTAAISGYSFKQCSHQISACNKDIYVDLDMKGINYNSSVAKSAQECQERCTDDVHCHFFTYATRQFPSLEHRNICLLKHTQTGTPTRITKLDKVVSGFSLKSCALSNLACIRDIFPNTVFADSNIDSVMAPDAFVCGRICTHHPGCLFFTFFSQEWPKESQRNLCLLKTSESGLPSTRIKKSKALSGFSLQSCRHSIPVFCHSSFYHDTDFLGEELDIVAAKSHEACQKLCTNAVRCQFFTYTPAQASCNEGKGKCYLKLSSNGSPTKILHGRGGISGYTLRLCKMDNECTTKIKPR
Target sequence (P03951 388-625 limits assumed): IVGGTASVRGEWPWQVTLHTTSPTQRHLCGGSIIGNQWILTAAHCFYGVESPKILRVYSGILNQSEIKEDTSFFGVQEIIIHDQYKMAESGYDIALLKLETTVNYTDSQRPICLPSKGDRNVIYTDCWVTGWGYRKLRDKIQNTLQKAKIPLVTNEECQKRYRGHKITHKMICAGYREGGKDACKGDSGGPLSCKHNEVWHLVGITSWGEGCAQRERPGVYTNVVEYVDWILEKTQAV
C1s inh: blocks human complement C1s protease activity; AID 538; mean inhibition % of two 10-compound mixtures (active compounds read high), % at 5 µM (by protocol); hit rate 0.16% among 62,000; purified C1s, fluorogenic AMC substrate, pooled mixtures; P09871;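 active = inhibition above 20% in each of the two 10-compound mixture wells holding the compound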;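 also: 0% = enzyme wells lacking compound mixture and 100% = no-enzyme blank wells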
PLAP activator: activates human placental alkaline phosphatase | P05187 | purified PLAP enzyme, luminescent substrate read-out; active compounds read high | activation fold at 20 µM | hit rate 1.2% among 96,000; in the data active = activation fold above about 2
FXIIa mix inh: factor XIIa (human) inhibition, mixture screen. purified FXIIa, fluorogenic substrate, pooled mixtures. inhibition, % at 5 µM. hit rate 0.2% among 62,000;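 also: 0% = enzyme without compound and 100% = no enzyme blank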
CatG inh: cathepsin G (human) inhibition. P08311. purified enzyme, AMC-tetrapeptide fluorescence, pooled mixtures. inhibition, % at 5 µM (by protocol). hit rate 0.2% among 62,000. AID 581;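 active = inhibition above 20% in each of the two mixture wells holding the compound; inactive = inhibition of 20% or less in either well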;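 also: 0% = enzyme control without mixture and 100% = blank lacking enzyme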
HePTP inh: inhibitors of human HePTP phosphatase; inhibition, % at 20 µM; recombinant HePTP phosphatase activity, OD absorbance; hit rate 0.64% among 110,000; P35236; AID 521; in the data active = inhibition above about 50%;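 also: plate controls were vehicle for no effect and reference inhibitor for full effect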
* marks the source's active call; other numbers are inactive results; . = no result given. Rule as the data show it, unless noted: active = inhibition above about 20% (passing the limit was not always enough); inactive = the rest.

SMILES	FXIa mix inh	C1s inh	PLAP activator	FXIIa mix inh	CatG inh	HePTP inh
CCOc1cc(/C=N/n2cnnc2)cc(Br)c1OCCOc1ccccc1OC	.	.	.	.	.	-14
CC1(C)CC(C(CC(=O)O)Cc2ccccc2)CCO1 (centres undefined)	.	.	.	.	.	8
COc1cccc(/C=N\NC(=O)CN2CCN(Cc3ccccc3)CC2)c1O	.	.	.	.	.	12
CCOc1ccc(-c2[nH]ncc2-c2ccc(OC)c(OC)c2)c(O)c1	3	10	2.7*	1	8	6
COc1cccc(-n2c(SCC(=O)N3CCOCC3)nnc2-c2c[nH]c3ccccc23)c1	24*	-5	1.1	6	6	10
COC(=O)c1ccc(C2C3=C(CC(C)(C)CC3=O)NC3=C2C(=O)CC(C)(C)C3)cc1	.	.	.	.	.	-2
CC(=O)c1cccc(NC(=O)NC(C)c2ccncc2)c1 (centres undefined)	-5	-4	2.2*	-3	7	7
CCN(CC)c1ccc(/C=C2/C(=O)NN(c3ccc(I)cc3)C2=O)c(O)c1	.	.	.	.	.	14
CCOc1ccccc1N1CCN(C(=O)c2cccc(F)c2)CC1	.	.	.	.	.	103*
COC(=O)c1ccc(N2C(=O)CC(N3CCN(c4ccc(Cl)cc4)CC3)C2=O)cc1 (centres undefined)	.	.	.	.	.	4
CCn1cc(C2=NOC(C(=O)Nc3c(C)nn(Cc4ccc(F)cc4)c3C)C2)c(C)n1 (centres undefined)	22*	17	1.2	3	13	14
C=C(C)COc1ccc(-c2nc(N)ncc2Oc2ccccc2OC)c(O)c1	5	4	1	12	5	1
COc1ccc(OC)c(/C=C2/SC(=O)N(CNc3ccc(Br)cc3C)C2=O)c1	.	.	.	.	.	4
O=C(O)CC(C(=O)OC1CCCCC1)N1CCOCC1 (centres undefined)	4	-27	0.9	9	6	13
CC(=O)NC1=NN(C(C)=O)C(C)(c2cccc(NC(C)=O)c2)S1 (centres undefined)	.	.	.	.	.	-9
COc1cc(/C=N/NC(=O)CSc2cc(C)c(Br)cc2C)ccc1O	.	.	1.7	.	.	.
Cc1ccc(C)n1-c1ccc(C(=O)O)c(Cl)c1	.	.	.	.	.	102*
COc1ccc2nc(SCC(=O)Nc3ccc4c(c3)OCCO4)[nH]c2c1	5	-4	1.5	-1	-1	-1
COC(=O)c1ccc(N2C(=O)c3cccc([N+](=O)[O-])c3C2=O)cc1	.	.	.	.	.	-5
CCC(C)(C)n1nnnc1C(c1ccc(OC)c(OC)c1)N1CCN(c2ccc(F)cc2)CC1 (centres undefined)	13	2	.	48*	-2	11
Cc1cc(C)c2c(c1)=C(c1sc(N)nc1O)C(=O)N=2	.	.	.	.	.	69*
Cc1cccc(/C(N)=N/OC(=O)c2ccc(Br)cc2)c1	.	.	.	.	.	-10
COc1ccc(CNC(=O)CCCCCn2c(SCC#N)nc3cc4c(cc3c2=O)OCO4)cc1	1	14	2.1*	14	12	8
O=S(=O)(/N=C(/Nc1cc(N2CCOCC2)ncn1)c1ccccc1)c1ccccc1	5	7	0.9	8	9	8
COc1cc(/C=C2\Sc3ccccc3C2=O)cc(OC)c1O	.	.	.	.	.	10
SMILES	FXIa mix inh	C1s inh	PLAP activator	FXIIa mix inh	CatG inh	HePTP inh
CCCCn1c(=O)n(C)c(=O)c2c(C(F)(F)F)cc(-c3ccncc3)nc21	6	38	1.1	44*	8	-1
O=c1oc2ccccc2c(O)c1C=NCc1ccccn1	-5	1	2.1*	-1	1	0
Cc1ccc(NC(=S)NNC(=O)CCn2cc(C)cn2)cc1	.	.	2.4*	.	.	.
O=C(CCSc1nccn1Cc1ccccc1)N1CCOCC1	7	18	1.3	-4	22*	12
CC(=O)Nc1nc(SCCCc2ccccc2)n[nH]1	5	15	2.4*	-21	9	9
COc1cc(Br)c(/C=C2\C(=O)N(c3cccc(C(=O)O)c3)N=C2C)cc1OC	.	.	.	.	.	77*
COc1ccccc1NC(=S)NNC(=O)c1ccc(O)cc1	.	.	2.4*	.	.	.
Brc1ccc(OCc2nc(-c3ccccn3)n[nH]2)cc1	.	.	2.2*	.	.	.
COc1ccc(OCc2ccc(C(=O)Nc3ccccc3C(=O)O)cc2)cc1	.	.	.	.	.	-4
CCC1=NN2C(=N)/C(=C/c3ccc(OC(=O)c4ccc(F)cc4)c(OC)c3)C(=O)N=C2S1	.	.	.	.	.	8
CC(=O)Nc1c(C)ccc2c1C(C)CC21CCCC1 (centres undefined)	.	.	.	.	.	104*
CCOCCCNc1nc2ccccc2[nH]1	6	-5	0.8	1	8	6
O=C1CCC(=O)c2oc3ccccc3c2N1	-17	-55	0.9	21*	-25	-8
CCCCNC(=O)c1nc2ncc(Br)cn2n1	25*	1	1.1	3	4	14
O=c1[nH]c(SCc2ccccc2)nc2ccccc12	.	.	.	.	.	10
Cc1onc(-c2ccccc2)c1C(=O)N1CCN(c2ccc([N+](=O)[O-])cc2)CC1	.	.	.	.	.	11
COC(=O)c1ccc(-c2ccc(/C=C3/SC(NC(C)=O)=NC3=O)o2)cc1	.	.	.	.	.	-5
CCOC(=O)c1ccc(-n2c(-c3ccccc3)nc3ccccc3c2=O)cc1	.	.	.	.	.	98*
CCC(=O)N1CCc2cc(S(=O)(=O)NCCCN3CCN(Cc4ccccc4)CC3)ccc21	2	2	2*	9	-4	5
Cc1n[nH]c(C)c1S(=O)(=O)N(CC(=O)Nc1ccc2c(c1)OCCO2)c1ccc(C(C)C)cc1	7	4	2*	14	10	-13
COc1cc(NC(=O)COc2cccc(C)c2)cc(OC)c1	.	.	.	.	.	-7
COc1cccc(OC)c1C(=O)NNC(=O)c1cccc(COc2ccc3c(c2)CCC3)c1	.	.	2*	.	.	.
COc1ccc(NC2CCN(C3CC(=O)N(c4ccc(F)c(Cl)c4)C3=O)CC2)cc1 (centres undefined)	9	18	1.3	2	8	13
O=C(CSc1nc2ccc(Br)cc2c(=O)n1-c1ccccc1)NCCOc1ccccc1	.	.	.	.	.	5
COc1ccc(OC)c(N2C(=O)CC(Cc3cc(C)cc(C)c3)C2=O)c1 (centres undefined)	.	.	.	.	.	97*
SMILES	FXIa mix inh	C1s inh	PLAP activator	FXIIa mix inh	CatG inh	HePTP inh
COc1ccc(C)cc1NC(=S)NNC(=O)c1ccccc1Cl	.	.	2.9*	.	.	.
O=S(=O)(/N=C(/Nc1cc(N2CCOCC2)ncn1)c1ccc(F)cc1)c1ccccc1	-3	-17	2.1*	11	-11	-8
CCOc1ccc(NS(=O)(=O)c2cc(-c3nnnn3C)ccc2OC)cc1	.	.	.	.	.	4
CCCCOC(=O)c1cccc(NC(=O)c2ccc(OC)cc2)c1	.	.	.	.	.	104*
Cc1ccc(-n2ncc3c(NCc4ccccn4)ncnc32)c(C)c1	9	-3	2*	-19	3	6
COc1cc(/C=N/N2C(=O)CSC2=S)ccc1O	.	.	2.2*	.	.	9
CCOCCOC(=O)c1ccc(NC(=O)COc2ccc([N+](=O)[O-])cc2)cc1	.	.	.	.	.	2
Cn1cc(/C=C/c2nc3ccccc3c(=O)n2Cc2ccccc2)c2ccccc21	.	.	.	.	.	104*
CN(CCOc1ccc(Cl)cc1)c1ccc(S(=O)(=O)N2CCCCC2)cn1	40*	-14	1.3	2	18	3
O=C(CC1S/C(=N\N=C\c2cccs2)NC1=O)Nc1ccccc1C(F)(F)F (centres undefined)	.	.	.	.	.	5
O=C1NC(=O)C(=Cc2cccc(OCc3ccc(Cl)cc3Cl)c2)C(=O)N1	.	.	.	.	.	3
Cc1ccc2c(C)nc(Nc3nc(CSc4nnc(C)s4)cc(=O)[nH]3)nc2c1	.	.	1.1	.	.	.
